Source: PubChem BioAssay (several laboratories)
Compounds with a hit are over-represented: about 3.3% of the library has one in this group of screens.
SMARCA2 act = activators of SMARCA2 function. activation, % at 9.1 µM. MG213 cells, MMTV-luciferase reporter, dexamethasone, overnight. AID 652017. hit rate 1% among 370,000; in the data active means activation above about 7.8%;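 further: 0% = vehicle wells and 100% = reference activator wells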
esBAF inh = SWI/SNF esBAF complex inhibition | reporter increase, % at 12.5 µM | mouse ES cells, Bmi1-luciferase knock-in reporter, 24 h; 100% = twice the neutral-well signal | AID 602393 | hit rate 2% among 350,000; in the data active means activation above about 40%;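 further: 0% = median of the plate's neutral control wells and 100% = double that signal; a rise in the Bmi1 reporter signal indicates esBAF inhibition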
Gli-Sufu block = Gli-Sufu pathway antagonism | hit rate 0.74% among 340,000 | AID 588413 | Sufu-KO-LIGHT fibroblasts, Gli luciferase reporter luminescence | inhibition, % at 5 µM;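 active means inhibition above about 55%, limit read from the data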;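 further: 0% = DMSO-treated cells and 100% = wells with medium but no cells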
697 NFkB inh = lowers PMA/ionomycin-induced NF-kB signal in 697 B cells; 697 B-cell NF-kB luciferase reporter, 16 h; inhibition, % at 4 µM; hit rate 0.33% among 330,000; in the data active means inhibition above about 35%
Jurkat NFkB inh = lowers PMA/ionomycin-induced NF-kB signal in Jurkat cells; AID 435003; PMA/ionomycin-induced NF-kB luciferase reporter, luminescence; hit rate 0.53% among 330,000; inhibition, % at 4 µM; in the data active means inhibition above about 50%
Gli-Sufu confirm = confirmation of Gli-SUFU pathway antagonists. shares compounds with Gli-Sufu block. inhibition, % at 5 µM. Sufu-KO-LIGHT cells, Gli luciferase reporter, luminescence. hit rate 40% among 2,500;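 active means mean inhibition at 5 µM reaching about 45%, limit read from the data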;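 further: plate controls were DMSO-treated cells for no effect and wells lacking cells for full effect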
Gli cytotox = cytotoxic in Gli-SUFU antagonist counter-screen; shares compounds with Gli-Sufu block; Sufu-KO-LIGHT cells cytotoxicity, ATP luminescence; cytotoxicity, % at 5 µM; hit rate 32% among 2,500; AID 651994;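 active means mean cytotoxicity at 5 µM above about 25%, limit read from the data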;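 further: cells exposed to compound overnight for roughly 16 to 18 hours; plate controls were DMSO wells with cells for no effect and medium without cells for full effect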
Wnt3a counter = counter-screen for Gli-SUFU antagonists: Wnt3a reporter inhibition; Wnt-LIGHT cells, Wnt3a-driven luciferase reporter, luminescence; shares compounds with Gli-Sufu block; hit rate 20% among 2,500; inhibition, % at 6.25 µM;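 active means mean inhibition above about 25%, limit read from the data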
Active calls of the source: *; / = no result shown.

SMILES	SMARCA2 act	esBAF inh	Gli-Sufu block	697 NFkB inh	Jurkat NFkB inh	Gli-Sufu confirm	Gli cytotox	Wnt3a counter
O=C(O)CSCC(=O)NC1CCCc2ccccc21 (configuration not stated)	6	3	2	1	-4	/	/	/
COc1ccc(/C=N/NC(=O)c2cc3c(OC)ccc(OC)c3[nH]2)cc1O	3	/	23	-7	31	/	/	/
C[C@@H]1CN([C@H](C)CO)C(=O)c2cc(NS(=O)(=O)c3ccc(F)cc3)ccc2O[C@@H]1CN(C)S(=O)(=O)c1cn(C)cn1	/	0	/	/	/	/	/	/
COC(=O)c1c(-n2cnnn2)sc(C)c1C	-1	-3	50	14	9	20	2	-41
COc1ccc(-c2nc(NC(=O)c3nc4nccc(C)n4n3)sc2C)cc1	-3	0	-8	-25	4	/	/	/
Cc1noc(C)c1S(=O)(=O)Nc1ccc2c(c1)C(=O)N([C@H](C)CO)C[C@H](C)[C@H](CN(C)C(=O)Nc1ccc(F)cc1)OCCCC[C@@H](C)O2	/	0	/	/	/	/	/	/
C[C@H](CO)N1C[C@H](C)[C@H](CN(C)CC2CCCCC2)Oc2cc(C3=CCCC3)ccc2S1(=O)=O	/	-7	/	/	/	/	/	/
CCC(C)NS(=O)(=O)c1ccc(S(=O)(=O)N2CCCC3(CCCCC3)C2)cc1 (configuration not stated)	-3	-9	53	-11	33	43	26*	6
c1cnc2ccc(C(c3nnnn3C3CCCCC3)N3CCN(C4CCCCC4)CC3)cc2c1 (configuration not stated)	1	-16	65*	-3	-21	80*	36*	-36
O=C(c1ccc(Cl)cc1)N1CCc2ccccc21	1	14	-20	-1	-6	/	/	/
CC(Sc1nc2ccccc2c(=O)n1C)C(=O)N(C)C1CCCCC1 (configuration not stated)	-2	-49	72*	-51	23	61*	18	10
CN1/C(=C\C=N\NC(=O)c2ccc(O)cc2)C(C)(C)c2ccccc21	-4	/	76*	-6	39	65*	25*	12
CCOC(=O)c1sc(NC(=O)c2cc(-c3ccccc3)nc3ccccc23)c(C#N)c1C	0	-43	53	-16	-16	74*	11	65*
COc1ccc(C2=NN(C(=O)c3cccs3)C(c3ccccc3O)C2)cc1 (configuration not stated)	0	/	-5	-4	-14	/	/	/
CC1CN(C(=O)c2ccc(-c3ccccc3Cl)o2)CC(C)O1 (configuration not stated)	0	33	-26	-28	-36	/	/	/
C[C@@H]1CN([C@H](C)CO)C(=O)c2cc(-c3ccc(C(=O)N(C)C)cc3)cnc2O[C@H]1CN(C)C(=O)CN(C)C	/	3	/	/	/	/	/	/
CO[C@@H]1CN(C)C(=O)c2cc(NC(=O)C3CCOCC3)ccc2OC[C@@H](C)N(C(=O)C2CCOCC2)C[C@H]1C	/	-4	/	/	/	/	/	/
CC(/C=N/N1CCN(c2ccccc2)CC1)=C\c1ccco1	5	2	-82	-99	-88	/	/	/
CSC1=NCCN1C(=O)Cc1ccc(-c2ccccc2)cc1	-2	/	62*	-10	5	23	13	-94
CCCNC(=O)C[C@@H]1C[C@@H]2c3cc(NC(=O)Nc4ccc(OC)cc4)ccc3O[C@@H]2[C@H](CO)O1	/	-1	/	/	/	/	/	/
Cc1cc(C)n2nc(N)c(N=Nc3ccc(Cl)cc3)c2n1	-3	/	81*	-21	-9	28	16	-37
CC1CCCCC1NS(=O)(=O)c1ccc(S(=O)(=O)NCc2ccncc2)cc1 (configuration not stated)	/	/	67*	24	48	59*	24	20
O=[N+]([O-])c1cccc(-c2nnc(C34CC5CC(CC(C5)C3)C4)o2)c1	-2	/	77*	-1	-9	11	7	-14
c1ccc2c(-c3[nH]ncc3CNCCCn3ncc4ccccc43)cccc2c1	-5	6	58*	7	8	23	8	-10
CCc1cccc(NC(=S)N(CCN(C)C)C(C)c2ccncc2)c1 (configuration not stated)	-2	9	5	10	-2	/	/	/
SMILES	SMARCA2 act	esBAF inh	Gli-Sufu block	697 NFkB inh	Jurkat NFkB inh	Gli-Sufu confirm	Gli cytotox	Wnt3a counter
CC(=O)N(C)C[C@H]1Oc2ncc(C#Cc3ccccc3F)cc2C(=O)N([C@H](C)CO)C[C@H]1C	/	-8	/	/	/	/	/	/
Oc1ccc(Cl)cc1CNc1cnc2ccccc2c1	0	0	-1	-50	14	/	/	/
COc1ccc(-c2csc(COC(=O)C(C)(C)C)n2)cc1	-1	/	-10	2	-34	/	/	/
COc1ccc(C(=O)N2CC(=O)Nc3ccc(F)cc3C2c2ccccc2)cc1 (configuration not stated)	0	-4	67*	/	/	20	6	-8
Cc1ccc(CSCCNC(=O)CSCc2ccc([N+](=O)[O-])cc2)cc1	-2	-3	55	21	12	21	2	10
O=C(CCn1cnc(-c2ccccc2)c1-c1ccccc1)N/N=C/c1ccc(O)cc1	0	2	2	3	21	/	/	/
COc1ccc(Cl)cc1-c1cc(C(=O)NCC2CCCCC2)[nH]n1	-1	-8	/	/	/	/	/	/
Clc1ccc(SCc2cc(-c3ccccc3)on2)cc1	-2	-4	-11	29	-1	/	/	/
O=C(CCc1nnc(CCCc2ccccc2)o1)NCCc1ccccc1	1	/	3	-28	-16	/	/	/
Cc1noc(C)c1S(=O)(=O)Nc1ccc2c(c1)C(=O)N([C@@H](C)CO)C[C@@H](C)[C@@H](CN(C)C(=O)c1ccncc1)OCCCC[C@@H](C)O2	/	-3	/	/	/	/	/	/
O=[N+]([O-])c1ccc(N/N=C/c2sc(N3CCOCC3)nc2-c2ccccc2)c(S(=O)(=O)Nc2ccc(Cl)cc2)c1	-2	/	90*	/	/	90*	3	72*
CCN(CC)c1nc(-c2ccccn2)nc(-c2ccccc2)c1C#N	-6	/	63*	9	4	25	12	10
CSc1ccc(S(=O)(=O)N2CCC(C(=O)Nc3cccnc3)CC2)cc1	1	-5	76*	3	30	16	11	8
C[C@@H]1CN([C@@H](C)CO)S(=O)(=O)c2ccc(C#Cc3ccncc3)cc2O[C@@H]1CN(C)CC1CC1	/	8	/	/	/	/	/	/
CO[C@@H]1CN(C)C(=O)c2ccc(NS(C)(=O)=O)cc2OC[C@H](C)N(CCC(F)(F)F)C[C@H]1C	/	2	/	/	/	/	/	/
Cc1ccc([N+](=O)[O-])cc1N=Nc1c(-c2ccc([N+](=O)[O-])cc2)[nH]n(C(N)=S)c1=O	/	-47	58*	/	/	60*	3	47*
CCC(C)(C)n1nnnc1C(c1cc2ccc(OC)cc2[nH]c1=O)N1CCc2ccccc21 (configuration not stated)	2	-2	56*	-30	-21	27	11	-3
CC(=O)N1CCc2cc(S(=O)(=O)NC(C(=O)NCc3ccccc3)C(C)C)ccc21 (configuration not stated)	-5	-4	2	16	5	/	/	/
